KCNQ2 pot = enhances the rat KCNQ2 potassium channel; CHO-K1 KCNQ2, FluxOR thallium flux fluorescence; active compounds read high; B-score at 10 µM; 310,000 tested, 0.54% active;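 active = fluorescence ratio B-score at least 3 SD of library B-scores, with initial fluorescence B-score within 3 of them, cut at about 5.3 in these data; same plate scores as AID 2156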;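 note: B-score of peak minus minimum over baseline fluorescence ratio after K+ and Tl+ stimulus; positive B-score means potentiation of KCNQ2 with more thallium influx and brighter signal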
Target sequence (O88943 whole entry, looked up): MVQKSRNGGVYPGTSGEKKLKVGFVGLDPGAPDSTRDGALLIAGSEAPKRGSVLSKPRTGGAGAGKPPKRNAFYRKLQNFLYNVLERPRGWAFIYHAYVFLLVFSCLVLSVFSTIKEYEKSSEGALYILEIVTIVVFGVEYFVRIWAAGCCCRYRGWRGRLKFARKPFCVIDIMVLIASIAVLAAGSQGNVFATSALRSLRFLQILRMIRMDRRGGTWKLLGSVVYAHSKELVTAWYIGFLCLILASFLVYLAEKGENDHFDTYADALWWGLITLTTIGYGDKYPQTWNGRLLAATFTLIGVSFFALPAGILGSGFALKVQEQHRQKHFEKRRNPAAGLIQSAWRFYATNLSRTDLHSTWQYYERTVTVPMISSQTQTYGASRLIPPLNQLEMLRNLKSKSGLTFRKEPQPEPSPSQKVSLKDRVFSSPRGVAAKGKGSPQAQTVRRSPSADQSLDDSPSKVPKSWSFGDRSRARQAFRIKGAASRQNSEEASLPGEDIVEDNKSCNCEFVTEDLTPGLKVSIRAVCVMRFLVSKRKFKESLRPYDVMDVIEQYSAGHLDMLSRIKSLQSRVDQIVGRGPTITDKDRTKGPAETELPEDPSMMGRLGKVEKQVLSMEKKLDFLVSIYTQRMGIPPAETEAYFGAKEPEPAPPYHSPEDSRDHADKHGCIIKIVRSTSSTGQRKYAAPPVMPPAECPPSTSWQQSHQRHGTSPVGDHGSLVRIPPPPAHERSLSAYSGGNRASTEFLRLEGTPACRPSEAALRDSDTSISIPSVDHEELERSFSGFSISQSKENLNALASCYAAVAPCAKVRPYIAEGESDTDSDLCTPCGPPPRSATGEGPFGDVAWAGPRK
KCNQ2 inh = KCNQ2 (rat) channel inhibition; O88943; CHO-K1 KCNQ2, FluxOR thallium flux, 20 min; active compounds read low; B-score at 10 µM; 310,000 tested, 1.1% active; AID 2156;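 active = fluorescence ratio B-score at most minus 3 library SDs, with starting brightness B-score within 2 library SDs, cut at about -5.5 in these data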
A number is an active result; - = inactive; . = not tested or not shown. In the library only some 1.6% were active in any assay of this set; here they are far more common.

SMILES | KCNQ2 pot | KCNQ2 inh
O=C(OCC(=O)N(CCc1ccccc1)Cc1ccccc1)c1ccccc1NCCO | - | -6.5
CCC(c1nnnn1C(C)(C)C)N(Cc1cccs1)Cc1cc2cc(C)c(C)cc2n2nnnc12 (stereo not drawn) | - | -5.9
Cc1ccc(C(C(=O)NC2CCCCC2)N(CC2CCCO2)C(=O)CNC(=O)c2cccs2)cc1 (stereo not drawn) | . | -
O=C(NC(=S)N1CCCCCC1)c1ccccc1Cl | - | -
Cc1c(Cc2ccccc2)sc(NC(=O)/C=C/c2cccc3ccccc23)c1C(N)=O | . | -
O=C(CSc1nnc(Cc2cccs2)n1Cc1ccco1)Nc1ccc(Br)cc1 | - | -6.7
O=[N+]([O-])c1cc(Cl)ccc1N1CCN(c2cccc(C(F)(F)F)c2)CC1 | - | -6.15
C=CCn1c(SCc2c(C)noc2C)nc2sc3c(c2c1=O)CCCCC3 | - | -6.5
CN1CCN(NC(=O)COc2cccc(C(F)(F)F)c2)CC1 | . | -
O=C(NCc1ccccc1)c1noc2c1CCCC2 | . | -
CCCOc1cccc(-c2cc(C(=O)N/N=C/c3cccnc3)c3ccccc3n2)c1 | - | -5.8
Cc1ccc(/C=C2/NC(=O)N(Cc3ccccc3F)C2=O)s1 | . | -
COc1cc2ccccc2cc1C(=O)Nc1sc2c(c1C(N)=O)CCN(C(C)C)C2 | - | -5.9
Oc1ccc(/C=N/Nc2nc(N3CCCC3)nc(N3CCCC3)n2)cc1O | . | -
CCOC(=O)c1c(NC(=O)C(Sc2ccccc2)c2ccccc2)sc(C(=O)N(C)C)c1C (stereo not drawn) | - | -5.85
CC(C)CN(CC(C)C)S(=O)(=O)c1cc([N+](=O)[O-])ccc1N1CCCCCC1 | - | -6.1
Cc1ccc(C(=O)OCC(=O)N(CCc2ccccc2)Cc2ccccc2)cc1S(=O)(=O)N1CCOCC1 | - | -6
Cn1c(NC(=O)Cc2ccc(F)cc2)cc(=O)n(C)c1=O | - | -
COc1ccc2c(c1)C(=O)N(c1ccccc1C)C(=O)C2(C)C | . | -
COc1ccc(CC(=O)N/N=C(\C)c2cccc(NC(=O)C3CC3)c2)cc1 | - | -
Clc1ccccc1-c1nnc2n1-c1ccccc1SC2 | . | -
CCc1nn(C(C)C(=O)N2CC(C)CC(C)C2)c(=O)c2cc3occc3n12 (stereo not drawn) | - | -8.1
CCOP(=O)(OCC)C(Nc1ccc(C(=O)O)cc1)c1ccccc1 (stereo not drawn) | - | -
CNS(=O)(=O)c1cc(C(=O)OCC(=O)NC2CCCc3ccccc32)ccc1Cl (stereo not drawn) | . | -
Cc1sc2nc(C(C)Sc3n[nH]c(N)n3)[nH]c(=O)c2c1C (stereo not drawn) | - | -
SMILES | KCNQ2 pot | KCNQ2 inh
COc1ccccc1C(=O)C1CCCN(Cc2cccc(OCCO)c2)C1 (stereo not drawn) | - | -
CCOc1ccc(-c2cccc(NC(=O)c3ccco3)c2)nn1 | - | -
O=C(Nc1ccccc1Cl)c1ccccc1Cl | . | -
O=C(NNC1=C(C(=O)C(F)(F)F)CCC1)c1cccc(Cl)c1 | - | -
S=c1[nH]cnc2scc(-c3ccccc3)c12 | 11 | -
CC(C)Oc1ccc(CNC(=S)N/N=C/c2ccc([N+](=O)[O-])cc2)cc1 | . | -
O=C(OCc1ccccc1)c1cccc(-c2nnc(-c3ccccc3)o2)c1 | - | -6.33
c1cncc(-c2nc(N3CCCCCC3)c3ccccc3n2)c1 | - | -7.4
Cc1ccc(S(=O)(=O)N2CCN(C(=O)Cn3nc(C(=O)O)c4ccccc4c3=O)CC2)cc1 | . | -
Cc1ccc(SCc2nc(N)nc(Nc3ccccc3C)n2)cc1C | 6.73 | -
COc1ccc2cc(C3(C)NC(=O)N(CC(=O)NCC(F)(F)F)C3=O)ccc2c1 (stereo not drawn) | - | -
C=CCn1c(=O)c(C(=O)NCc2ccc(Cl)cc2)c(O)c2ccccc21 | - | -6
O=C(c1ccncc1)N(c1ccc2oc3c(c2c1)CCCC3)S(=O)(=O)c1cccc([N+](=O)[O-])c1 | . | -
COc1ccc2ccccc2c1C1CC(=O)N2CN(C)CSC2=C1C#N (stereo not drawn) | - | -6.9
O=C(Nc1ccc(Cl)c(Cl)c1)Nc1nnc(CC2=CCCCC2)s1 | . | -
CC(/C=C1\SC(=S)N(NS(=O)(=O)c2ccc(C)cc2)C1=O)=C\c1ccccc1 | 21.4 | -
CCN(C(=O)c1cc2c(=O)[nH]c3ccc(C)cc3c2s1)c1ccccc1C | - | -
COc1ccc(/C=N/NC(=O)c2ccoc2C)cc1CN1CCN(c2ccc(F)cc2)CC1 | - | -
Cc1ccc(C)n1-n1cnc2sc3c(c2c1=O)CCCCC3 | - | -7.5
CC(C)Cn1ccc(=O)n(CC(C)C)c1=O | . | -
CC1CCCCN1C(=O)CSc1nc2cc3c(cc2c(=O)n1Cc1ccc2c(c1)OCO2)OCO3 (stereo not drawn) | . | -
CCc1sc(C(=O)NCCc2ccc(S(N)(=O)=O)cc2)cc1Br | . | -
COc1ccc(N(C)C(=O)CCC(=O)Nc2ccc3nc(N4CCOCC4)cc(C)c3c2)c(OC)c1 | - | -7.8
O=C1C(c2ccc(F)cc2)N(C2CCCCC2)C(=O)CN1C1CCCC1 (stereo not drawn) | . | -
CN1CCN(C(CNC(=O)C(=O)Nc2ccc3c(c2)OCO3)c2ccc(F)cc2)CC1 (stereo not drawn) | - | -
SMILES | KCNQ2 pot | KCNQ2 inh
O=C(COC(=O)CCc1nc2ccccc2s1)NC(=O)NCc1ccco1 | . | -
COc1ccc2[nH]c(=O)c(C(c3nnnn3C3CCCCC3)N3CCN(C)CC3)cc2c1 (stereo not drawn) | . | -
CN(C)S(=O)(=O)c1cc([N+](=O)[O-])ccc1N1CCCCCC1 | . | -
CCOC(=O)c1c(N=CN(C)C)c2cc([N+](=O)[O-])cnc2n1C | - | -
CC1(C)C2CCC1(C)C(OC(=O)C[n+]1ccccc1)C2 (stereo not drawn) | . | -
Cc1cc(C(=O)CSc2ccc(F)cc2)cc(C)c1O | - | -
O=C(Nc1ccccc1N1CCCC1)C1CCN(S(=O)(=O)c2cccc(C(F)(F)F)c2)CC1 | . | -
Cc1c(O)ccc(NS(=O)(=O)c2ccccc2)c1C | . | -
O=C(Cc1ccccc1)NC1CCSc2ccccc21 (stereo not drawn) | - | -5.8
COc1ccccc1CNC(=O)c1ccccc1OCc1ccc(F)cc1 | . | -
Cc1[nH]n(-c2ccccc2)c(=O)c1C(C[N+](=O)[O-])c1ccc(Br)cc1 (stereo not drawn) | . | -
CC1CCCCC12NC(=O)N(CC(=O)OCC(=O)c1ccc(OC(F)F)cc1OC(F)F)C2=O (stereo not drawn) | . | -
c1ccc(CO/N=C(\c2ccc(C3CC3)nc2)C2CC2)cc1 | - | -7
CCOCCCN(C(=O)Cn1nnc(-c2ccc(C)o2)n1)C(C(=O)NC1CCCC1)c1ccc(C)o1 (stereo not drawn) | . | -
Cc1cccc(OCCNc2cc(N3CCN(CCO)CC3)ccc2[N+](=O)[O-])c1 | - | -
O=C(NCc1ccccn1)c1ccccc1OCc1ccc(F)cc1 | - | -6.38
O=C(COC(=O)CCSc1ccc(Cl)cc1)NCc1ccccc1Cl | - | -
CCc1nnc(NC(=O)CSCc2cc(=O)n3nc(C)sc3n2)s1 | - | -
COCCNc1c(-c2ccc(OC)cc2)nc2ccc(Cl)cn12 | . | -
O=C(CNC(=O)[C@@H]1Cc2ccccc2CN1)NCc1ccco1 | - | -
CCc1nn(C(C)C(=O)N2CCN(Cc3ccccc3)CC2)c(=O)c2cc3occc3n12 (stereo not drawn) | . | -
CCOC(=O)NNC(=O)C1CCC(C)CC1 (stereo not drawn) | . | -
O=C(Nc1ccc([N+](=O)[O-])cn1)c1cc(-c2cccc(Br)c2)nc2ccccc12 | . | -
O=c1[nH]nc(N2CCOCC2)c(=O)[nH]1 | . | -
CC1=C(C(=O)Nc2ccccc2)C(c2ccco2)C(C#N)=C(SCC(=O)OC(C)C)N1 (stereo not drawn) | - | -
